# Screening results: PubChem BioAssay, National Center for Advancing Translational Sciences (NCATS)
# PNC inhibitor = perinucleolar compartment assembly inhibition. PC3M PTB-GFP, PNC prevalence imaging, 16 h; active compounds read low. activity change (PNC), negative = inhibition, % at 10 µM. 3.1% of 140,000 active;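 active means readout at or below -70, meaning at least 70% loss of cells showing the perinucleolar compartment, a nuclear body marking cancer cells; inconclusive means readout between -30 and a set limit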;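 further: plate controls were DMSO wells for no effect and camptothecin positive control wells for full effect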
#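 Read-out is percentage of cells bearing a perinucleolar compartment, from automated 20x imaging of fixed, Hoechst-stained PC3M PTB-GFP cells. Cells were seeded 4 h, then exposed 16 h to compound (23 nl of library stock) in duplicate plates.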
# HTT aggregate = inhibitors of mutant huntingtin aggregate formation in PC12 cells; PC12 HttQ103-GFP aggregates, Acumen cytometry, 40 h; Potency, µM (titrated, usually from 46.1 µM), for the others: at the top dose activity change, negative = inhibition, actives largely listed as inhibitors; 1.1% of 220,000 active; AID 1688; further: potency means the concentration at half of the fitted maximal effect; on the % scale 0 is the no-effect control and ±100 the full control effect; nearly all actives have a fitted effect of over 60% in size
#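 Using laser scanning cytometry, GFP-positive aggregates were counted after lysis of PC12 cells induced with 100 nM tebufenozide to express HTT exon 1 Q103–GFP. Compounds were tested in titration.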
# ALDH1A1 inh = ALDH1A1 (human) enzyme inhibition. Purified ALDH1A1, NADH fluorescence, propionaldehyde substrate. Potency, µM (titrated, usually from 75.3 µM), for the others: top-dose activity, negative = inhibition, most hits filed as inhibitors. 7.3% of 220,000 active. AID 1030; active means well fitted inhibition curve with a large enough effect, not every such curve was filed as active; inconclusive means small, poorly fitted or top-dose-only effect, or another doubt; inactive means no such curve, though single readings can be large or run the other way;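 further: potency means the concentration at half of the fitted maximal effect; plate controls were no enzyme wells and a reference inhibitor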
# CBFb-RUNX1 inh = blocks binding between human CBF-beta and RUNX1; 230,000 tested, under 10 active; Potency, µM (titrated, usually from 59.8 µM), for inactives: at the top dose activity, negative = inhibition, hits mostly inhibitors; Q01196+Q13951; AlphaScreen CBFb-His/RUNX1-biotin binding, biochemical; further: % of control where 0% means no effect
# Target sequence (Q01196 whole entry, looked up): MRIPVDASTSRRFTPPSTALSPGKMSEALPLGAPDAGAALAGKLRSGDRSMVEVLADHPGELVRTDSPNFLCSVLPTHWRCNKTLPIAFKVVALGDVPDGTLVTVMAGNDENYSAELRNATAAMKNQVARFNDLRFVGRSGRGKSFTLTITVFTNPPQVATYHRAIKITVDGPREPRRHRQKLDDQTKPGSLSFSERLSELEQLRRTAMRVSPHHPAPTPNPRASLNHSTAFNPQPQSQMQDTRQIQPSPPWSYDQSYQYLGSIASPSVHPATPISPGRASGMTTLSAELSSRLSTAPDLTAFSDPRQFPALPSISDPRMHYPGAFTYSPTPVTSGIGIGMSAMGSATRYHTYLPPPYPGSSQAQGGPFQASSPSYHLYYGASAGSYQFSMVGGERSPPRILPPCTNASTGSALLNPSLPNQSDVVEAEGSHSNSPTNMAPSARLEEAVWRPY
# Target sequence (Q13951 whole entry, looked up): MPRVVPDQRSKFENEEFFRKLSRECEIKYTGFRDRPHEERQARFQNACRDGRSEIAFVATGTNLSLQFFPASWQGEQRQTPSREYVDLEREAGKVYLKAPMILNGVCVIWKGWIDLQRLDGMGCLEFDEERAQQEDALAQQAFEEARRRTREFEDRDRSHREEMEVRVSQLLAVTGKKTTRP
#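 AlphaScreen binding: CBFb-His and RUNX1-biotin (30 nM each) preincubated 20 min, compound added for 15 min, then nickel and streptavidin beads for 90 min, all at room temperature. Disruption of the interaction by any mechanism counts as activity.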
# HPGD inh = blocks human HPGD enzyme activity; 4.3% of 150,000 active; Potency, µM, inactives show at the top dose activity change, negative = inhibition, actives largely listed as inhibitors; P15428; purified HPGD, NADH fluorescence kinetic, PGE2 substrate; active means well fitted inhibition curve with a large enough effect, not every such curve was filed as active; inconclusive means small, poorly fitted or top-dose-only effect, or another doubt; inactive means no such curve, though single readings can be large or run the other way; further: potency means the concentration at half of the fitted maximal effect; on the % scale 0 is the no-effect control and ±100 the full control effect
#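 NADH formation kinetics: reaction with 30 uM PGE2 and 1 mM NAD+ (final), 20 nM enzyme, Tris-HCl pH 8 with Tween 20, after 15 min compound preincubation at room temperature. Fluorescence change, last versus first of five reads.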
# HTT cytoprotect = cytoprotection in Huntington HTT-Q103 PC12 cell model | PC12 HTT-Q103 induced, cytoprotection, ATP luminescence, 40 h | Potency, µM (titrated, usually from 56.4 µM), for the others: cytoprotection (ATP increase), usual class: activators | 0.14% of 230,000 active | AID 1471; further: potency means the concentration at half of the fitted maximal effect; % of control where 0% means no effect; nearly all actives have a fitted effect of over 45% in size
#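 Quantitative HTS on tebufenozide-induced (100 nM) PC12 cells expressing HTTQ103 exon 1–GFP; compounds tested as a concentration series; survival measured via cellular ATP.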
# The depositor's hits bear a star; ? = inconclusive; . = no result given; ! = a repeat was not active; [ ] = remark or other dose. Sampled rows, rich in hits. Any-hit rate of the full collection: about 11%. Unless noted, the call rests on the fitted dose curve; in most records, active means well fitted curve in the direction sought with a large enough effect; inconclusive means small, poorly fitted or top-dose-only effect, or another doubt; inactive means no such curve, though single readings can be large; an effect the other way counts as inactive or inconclusive.
SMILES,PNC inhibitor,HTT aggregate,ALDH1A1 inh,CBFb-RUNX1 inh,HPGD inh,HTT cytoprotect
CC(=O)N1CCN(c2ccc(NCc3ccc(C)s3)cc2)CC1,?,4%,25µM*,-2%,-15%,1%
O=C(CC(=O)NC1CCCCC1)N/N=C/c1ccccc1F,.,-15%,4%,4%,.,10%[10 µM]
CC1=C(C(=O)OC(C)C)C(c2cccs2)NC(=S)N1 (stereo not drawn),?,1%,3.2µM*,4%,-9%,19%[10 µM]
COc1ccc(CCN(C)C(=O)CCc2nnc(-c3ccccc3)o2)cc1OC,.,4%[9.22 µM],3%,2%,.,6%[10 µM]
Cc1ccc(-n2c(C3CC3c3ccc(Cl)cc3)n[nH]c2=S)cc1 (stereo not drawn),?,5%,7%,1%,8.9µM*,-7%
CCCCCCCCN[C@@H](C)[C@H](O)c1ccc(SC(C)C)cc1,.,.,-9%[20.9 µM],11%[21.7 µM],-8%,-62%[17.1 µM]
COc1ccccc1-c1ccc2ncnc(Nc3ccccc3)c2c1,.,.,?,.,.,-50%
CCCCN1C(=O)C(=O)N(CC(=O)NC2CCCc3ccccc32)C1=O (stereo not drawn),.,3%,-6%,23%,.,-10%
CC1CCC2C(=O)OC(CO)CN2C1c1ccc(Br)cc1 (stereo not drawn),.,.,16%[13.5 µM],5%[13.1 µM],.,-16%[10 µM]
CC1CC=CC2C1C(=O)N(Cc1ccccc1)C2c1ccc2ccccc2c1 (stereo not drawn),.,.,.,20%,.,.
C/C(=N/Nc1ncc(C(F)(F)F)cc1Cl)c1ccncc1,.,?,40µM*,3%,.,-31%
C/C(CCC(=O)OC[C@@H]1O[C@H](C#Cc2ccccc2)C=C[C@@H]1Oc1ccc(C)cc1)=N/O[C@@H](C)c1cn([C@H]2COC[C@H]2O)nn1,.,.,-4%[13.5 µM],9%[13.1 µM],.,-2%[10 µM]
Cc1cc(=O)[nH]c(SCCOc2ccc(OC(C)C)cc2)n1,36,18%,?,6%,18µM*,-71%[0.074 µM]
COc1cccc(Nc2nc(NCCO)c3ccccc3n2)c1,18,8.9µM*,15%,-5%,-24%,-55%
CC(C)Cc1cc(C(=O)Nc2ccc(F)cc2F)no1,-11,-4%,?,?,-17%,-13%
COc1ccc(S(=O)(=O)N2Cc3ccccc3CC2C(=O)Nc2nccs2)cc1 (stereo not drawn),24,-24%,5µM*,-1%,-14%,-18%
O=C(CCc1ccccc1)N1CCN(c2ccc(Cl)cc2)CC1,3,-30%,4%,8%,-8%,-27%
Cc1ccc(C(=O)c2c(C)oc3c2C(=O)C(=O)c2ccccc2-3)cc1,?,?,20µM*,?,20µM*,-111%
CC(C)(C)c1ccc(S(=O)(=O)Nc2cccnc2)cc1,24,?,?,-1%,-10%,-6%
Cc1ccc(S(=O)(=O)NC2CCCCC2)c2nsnc12,24,3%,16µM*,-14%,-27%,.
O=C(OC1CCOC1=O)c1cc(-c2ccc(Br)cc2)nc2ccccc12 (stereo not drawn),-119*,11%,?,6%,-59%,-3%[10 µM]
O=C1C=C(Nc2ccc(Cl)cc2)CC(c2ccc(Cl)cc2)C1 (stereo not drawn),4,4%,-7%,10%,32µM*,-18%
O=C(C1c2ccccc2Oc2ccccc21)N1CCN(c2ccc(Cl)cc2)CC1,-89*,15%[9.22 µM],-1%,0%,-14%,-50%
Cn1cccc1/C=C1\SC(=S)N(NC(=O)c2cccc(Cl)c2)C1=O,-23,13%,2µM*,?,-17%,15%[10 µM]
O=C(CSc1nc2ccc([N+](=O)[O-])cc2s1)c1ccc2ccccc2c1,.,-11%[9.22 µM],11µM*!,-3%,-4%,19%[10 µM]
SMILES,PNC inhibitor,HTT aggregate,ALDH1A1 inh,CBFb-RUNX1 inh,HPGD inh,HTT cytoprotect
Cc1cc(C(=O)OCC(=O)c2cccs2)c2ccccc2n1,.,-1%[9.22 µM],?,10%,.,-6%[10 µM]
COCCNC(=O)c1ccc2c(=O)n(Cc3ccco3)c(SCC(=O)NC3CCCC3)nc2c1,64,4%,7.9µM*,-16%,-23%,-8%
C/C(=N/NC(=O)c1ccncc1)c1cc2ccc(O)cc2oc1=O,6,13µM*,?,?,?,22%[10 µM]
C/C(CCC(C)C)=N\Nc1cc(C)c2ccccc2n1,.,-8%,?,1%,.,3%
C1=C(c2ccccc2)CCN(c2nc3ccccc3n3cnnc23)C1,6,19%,28µM*,0%,14µM*,-31%
COC(=O)c1sc(S(=O)(=O)NCC(=O)O)c(C(=O)OC)c1C,.,21%,-3%,8%,.,.
Cc1nnc(SCC(=O)c2ccc(C(C)C)cc2)s1,.,19%,7%,-1%,.,6%[10 µM]
COCCNC(=S)N/N=C1\CC(C)CC(C)(C)C1 (stereo not drawn),.,?,8.9µM*,-7%,.,15%[10 µM]
COc1cccc(NC(=O)CCSc2ccc(C)cc2)c1,-22,26%,-11%,-9%,-21%,-13%[10 µM]
Cc1ccc(OCC(=O)N2CCN(C(=O)c3ccncc3)CC2)cc1,.,0.028µM*,4%,-2%,.,.
COc1ccccc1CN1C[C@@H]2C[C@@H](c3[nH]c4c(C)cccc4c3C)N3CCC[C@@]23C1=O,.,-8%,3%,-5%,.,-44%
COCc1cc(C)nc(Nc2ccc(C)c(C)c2)c1C#N,-6,?,28µM*,-10%,.,-14%
CC1CCCCN1C(=O)/C(=C\c1ccccc1)c1ccccc1 (stereo not drawn),28,3%,-5%,1%,14µM*,6%
CCOC(=O)c1c(N)sn(-c2ccccc2)c1=S,-5,13%,-1%,-5%,-13%,4%[1.9 µM]
COc1ccccc1C(CCN(Cc1cccs1)C(C)=O)c1ccco1 (stereo not drawn),31,20%,8.9µM*,-27%,.,-8%
COC(=O)/C(C#N)=C/c1ccc(OC(=O)c2ccccn2)cc1,29,8%,3.5µM*,-3%,?,.
c1c2c(cc3sc(N4CCOCC4)nc13)OCO2,-6,-6%,10µM*,5%,28µM*,-60%
COCc1nnc(SCC(=O)Nc2cccc(Cl)c2C)n1-c1ccccc1,2,-5%,2%,4%,-9%,-2%
CCCC(=O)Nc1cc(C)c2c(=O)oc3ccccc3c2n1,.,33%[9.22 µM],.,8%,.,-15%
COc1ccc(Nc2nc(-c3cc4cccc(OC)c4oc3=O)cs2)cc1,14,12%,22µM*,5%,-12%,14%[10 µM]
